Hit rate of the full screen: of about 360,000 compounds, about 7,500 (2.1%) were called active. Not shown: some 8% with an inconclusive outcome. This excerpt belongs to a sample that is enriched for actives. A number with no mark means an inactive call. Calls come from the whole dose curve; as a rule, active = well fitted cell-killing curve with a large enough effect; inconclusive = small, poorly fitted or top-dose-only effect, or effect the other way, or another doubt; inactive = no such curve, though single readings can be large or run the other way.
Assay: qHTS for induction of synthetic lethality in tumor cells producing 2HG: qHTS for the HT-1080-IDH1KD cell line;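 for activity, negative = toxicity: 0% = DMSO wells and -100% = cell-free medium wells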
Settings: HT-1080 IDH1 knockdown viability, ATP luminescence, 48 h; series mostly up to 46.1 µM; activity, negative = toxicity: at the top concentration
In short: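 Assay cells: HT-1080 with IDH1 knockdown, 750 per well, RPMI/5% FBS. Exposure: 48 h at 37 °C following 2 h pre-incubation. Read: CellTiter-Glo luminescence; fitted concentration-response, curve class assigned.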
Potency is the fitted concentration of half-maximal effect.

Row | Structure (SMILES) | activity, negative = toxicity | Potency
1 | Brc1ccc2c(c1)[C@H]1OCC[C@H]1[C@@H](c1cccs1)N2 | – | 9.2 µM (active)
2 | Cc1cn([C@H]2C[C@H](O)[C@@H](CNC(=O)[C@H](N)Cc3cccnc3)O2)c(=O)[nH]c1=O | 3.58% | –
3 | Nc1nc(Nc2ccccc2F)nc(NC2CCCCC2)c1[N+](=O)[O-] | – | 18.4 µM (active)
4 | COC(=O)c1ccc2nc(-c3ccccc3)c(Cc3ccc(OC)cc3C)n2c1 | 5.54% | –
5 | Cc1cc(-c2ccc(C)c(S(=O)(=O)NCCCN(Cc3ccccc3)C(C)C)c2)on1 | -2.16% | –
6 | O=C(NCc1ccccn1)[C@@H]1CCCN1C(=O)[C@@H]1CCCN1C(=O)c1ccccc1 | 0.107% | –
7 | COc1ccc(NC(=O)CN(C)C(=O)c2ccc(COc3ccccc3)o2)cc1 | 8.48% | –
8 | COC(=O)c1ccc2nc(-c3ccc(C)cc3)c(Cc3ccc(OC)cc3C)n2c1 | -0.222% | –
9 | CCCCN(CCCC)CC(O)Cn1c2ccccc2c(=O)c2ccccc21 (stereo unspecified) | 0.0158% | –
10 | O=S1(=O)CCN(C2CCCCCCCCCCC2)CC1 | 6.35% | –
11 | COc1cccc(NC(=O)Nc2ccc(F)cc2)c1 | -0.348% | –
12 | O=C1NC[C@H](CCCCN2C[C@H](Cc3ccccc3)N(Cc3ccccc3)C(=O)C2=O)N(CCc2ccc(O)cc2)C1=O | 5.18% | –
13 | Cc1c(CCO)c(=O)n(-c2ccccc2)n1S(=O)(=O)c1ccc(F)cc1 | -14.4% | –
14 | O=C(O)C1=C(C(=O)O)C2CCC1C2 | 3.61% | –
15 | Nc1nc(CSc2nnnn2-c2ccccc2)nc(Nc2ccccc2)n1 | -11% | –
16 | O=C(COC(=O)c1cncc(Br)c1)Nc1ccc(S(=O)(=O)N2CCOCC2)cc1 | -1.98% | –
17 | O=C(NN=Cc1ccc2c(c1)CCC2)c1ccccc1O | 5.14% | –
18 | COc1cc(/C=N\NC(=O)C2C(=O)NCC2c2ccccc2)cc(OC)c1O (stereo unspecified) | 2.02% | –
19 | C=CCNc1cnn(-c2ccc(C)cc2)c(=O)c1Cl | 5.14% [at 9.24 µM] | –
20 | O=C(NCc1nnnn1-c1ccc(Cl)cc1)c1ccc2c(c1)OCO2 | -0.275% | –
21 | CC1=NNC(=O)C1CCC(=O)N/N=C(\C)c1ccc(Cl)cc1 (stereo unspecified) | 0.912% | –

Row | Structure (SMILES) | activity, negative = toxicity | Potency
22 | Cc1ccccc1OCC(=O)Nc1ccc(N2CCN(C(=O)C(C)C)CC2)c(Cl)c1 | – | 13 µM (active)
23 | CC(=O)NC(Cc1c[nH]c2ccccc12)C(=O)O (stereo unspecified) | 7.98% | –
24 | O=[N+]([O-])c1ccccc1/C=C/CN1CCC(O)CC1 | -1.05% | –
25 | Cc1cc(C)nc(SCC(=O)N(C)C)n1 | 25.2% | –
26 | COc1ccc(OC)c(Cc2nnc(CCC(=O)NC3CCCC3)o2)c1 | 11.3% | –
27 | O=C(NC1CCCCC1)C(c1cc2ccccc2o1)n1c(=O)c(-c2ccco2)nc2ccccc21 (stereo unspecified) | -16.8% | –
28 | O=C(NCCC1=CCCCC1)C1CCN(Cc2cnn(-c3ccccc3)c2-n2cccc2)CC1 | – | 25.9 µM (active)
29 | Nc1cc(=O)c2[nH]cnc2[nH]1 | -25.5% | –
30 | CCCCCCN1CCN(C2CN(Cc3cn(Cc4ccc(F)cc4)nn3)S(=O)(=O)C2)CC1 (stereo unspecified) | -1.26% | –
31 | C[C@H]1COc2cc(N3CCSCC3)ccc2S(=O)(=O)N1 | 10.8% | –
32 | COc1ccccc1-c1cc(NC(C)=O)c2ncc(-c3ccc(F)cc3)n2c1 | -16.8% | –
33 | CC(=O)NCC(=O)NC1CCCc2c1cnn2-c1ccccc1F (stereo unspecified) | 4.51% | –
34 | COc1cccc(-c2ccc3c(c2)N(Cc2ccccc2OC)C(=O)C(C)S3)c1 (stereo unspecified) | -4.09% | –
35 | NC(Cc1ccc(F)cc1)c1csc(Nc2nncc3ccccc23)n1 (stereo unspecified) | – | 25.9 µM (active)
36 | COC(=O)c1ccc(-c2c(-c3ccccc3)ncc3cc(OC)c(OC)cc23)cc1 | 12.5% | –
37 | COCc1cccc(-c2csc(C(O)c3ccc(F)cc3)n2)c1 (stereo unspecified) | -25.4% | –
38 | CC1(C(=O)NCc2ccc(F)c(F)c2)Cc2c(-c3ccc4c(c3)OCO4)ccnc2O1 (stereo unspecified) | – | 4.61 µM (active)
39 | O=C(O)C(=Cc1ccc([N+](=O)[O-])cc1)CCc1ccccc1 | -4.63% | –
40 | COc1ccc(CN2CCC(n3nccc3NC(=O)CCCc3ccccc3)CC2)cc1C | – | 18.4 µM (active)
41 | C[C@H]1CN([C@@H](C)CO)C(=O)CCCn2cc(nn2)CO[C@@H]1CN(C)C(=O)Nc1ccccc1 | 1% | –
42 | CCCNC(=O)C1(C)CCN1C(=O)C1(c2ccccc2)CC1 (stereo unspecified) | 19.9% | –

Row | Structure (SMILES) | activity, negative = toxicity | Potency
43 | COC(=O)[C@]12CCCCC=C1N(CCC1=CCCCC1)C(=O)[C@H](CC(=O)N1CCSCC1)C2 | 1.87% | –
44 | O=C(N[C@H]1CC[C@H](CC(=O)N2CCCCC2)O[C@@H]1CO)c1cccc(F)c1 | 26% | –
45 | O=C(NCCO)c1cccc(-c2cccc3nccn23)c1 | 0.201% | –
46 | COc1cc2nc(N3CCCN(C)CC3)nc(NC3CC3)c2cc1OC | -19% | –
47 | Cc1ccc(OCC(=O)Nc2ccc(N3CCN(C(=O)c4ccco4)CC3)cc2)c(C)c1 | -11.4% | –
48 | Clc1ccc(CN2CCN(/N=C/c3cccnc3)CC2)cc1 | 3.89% | –
49 | CN(C)CCNC(=O)c1ccc(Cl)c2cc3ccccc3nc12 | – | 10.3 µM (active)
50 | COc1ccc(CNC2CCCCC2)cc1 | -1.73% | –
51 | Cc1ccc(NNC(=O)C2CCC2)cc1C | – | 7.31 µM (active)
52 | CCOC(=O)Cc1ncccc1C(=O)Nc1ccc(OC(F)(F)F)cc1 | – | 20.6 µM (active)
53 | Nc1cccc(-c2cncc(N3CCN(Cc4ccccn4)CC3)n2)c1 | 7.1% | –
54 | CCCCCCN1C[C@@H](O)[C@H](n2cc(COC(=O)c3ccccc3)nn2)C[C@@H]1c1ccc(Cl)cc1 | -0.87% | –
55 | CC1(C(=O)NCc2ccc3c(c2)OCO3)CCN1CCc1ccccc1 (stereo unspecified) | 0% | –
56 | CCc1oc(-c2ccc(OC)cc2)c(C(=O)OCCCCCO)c1C(C)OCCO (stereo unspecified) | -13.9% | –
57 | C/C(=N\Nc1ccc(Cl)nn1)c1ccccc1O | – | 3.26 µM (active)
58 | N#Cc1c(NC(=O)C2CCCO2)sc2c1CCCCC2 (stereo unspecified) | -1.25% | –
59 | O=C(Nc1ccccc1)c1ccccc1OCc1ccccc1 | 21% | –
60 | O=S1(=O)C[C@@H](N2CCN(CCO)CC2)[C@H](COCc2ccccc2)N1 | -5.58% | –
61 | COC(=O)C1(C(=O)OC)C[C@H](c2ccccc2)N(Cc2ccccc2OC)[C@@H]1c1ccccc1 | -10.5% | –
